# From PubChem BioAssay (Tox21)
# “And” between values parts separate entries of the source, which are not always exact repeats. Identical values can stand only once. Inconclusive results are not listed. Entries that show only a call come without a potency. Where a structure was tested more than once in an assay, its records may differ in their call. The source made the active and inactive calls. The call rests on the fitted dose curve; in most records, active means well fitted activation curve with a large enough effect in the repeat runs; inconclusive means weak or mixed curves; inactive means no such curve, though single readings can be large or run the other way.
# Experiment: qHTS assay for small molecules that induce genotoxicity in human embryonic kidney cells expressing luciferase-tagged ATAD5 (AID 651632); further: nearly all actives have a fitted effect of over 15% in size
# Details: HEK293T ATAD5-luciferase induction, 16 h; series mostly up to 83.3 µM; activation: at the top concentration
# How it was run: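 Genotoxicity read-out via ATAD5-luciferase: HEK293T cells, 16 hr compound incubation at 37C, Amplite detection.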
# Potency means the concentration at half of the fitted maximal effect.
SMILES,Potency,activation
Cc1cccc(N(C)C(=S)Oc2ccc3ccccc3c2)c1,inactive,
COc1ccc(OC)c(C(O)CNC(=O)CN)c1 (centres undefined),inactive,
O=C(c1ccccc1)c1ccc(O)cc1O,inactive,
OC(CCl)CCl,inactive,
CC1=CCC(C(C)(C)O)CC1 (centres undefined),inactive,
CN(C)CCC=C1c2ccccc2CCc2ccccc21,inactive,
Nc1ccccc1N,2430 nM (active),
c1cc(-c2ccncc2)ccn1,inactive,
CC(=O)c1ccccn1,inactive,
CCCCNS(=O)(=O)c1ccccc1,,0.923% (inactive)
C=CC(C)(CCC=C(C)C)OC(C)=O (centres undefined),inactive,
Cn1cnc([N+](=O)[O-])c1Sc1ncnc2nc[nH]c12,,5.19% (inactive)
OCCO,inactive,
Cc1cccc(C(=O)O)c1,inactive,
C=C(C)C1CC=C(C)CC1 (centres undefined),inactive,
C#C[C@]1(O)CC[C@H]2[C@@H]3CCC4=Cc5oncc5C[C@]4(C)[C@H]3CC[C@@]21C,inactive,
CCOC(=O)C(C#N)=C(c1ccccc1)c1ccccc1,inactive,

SMILES,Potency,activation
Nc1ccc(S(=O)(=O)Nc2cnc3ccccc3n2)cc1,inactive,
CCCCOCCOCCOCCO,inactive,
c1ccncc1,inactive,
COC(=O)CCC(=O)OC,inactive,
O=Cc1ccccc1O,inactive,
C=C(C)C(=O)OCCOC(=O)C(=C)C,inactive,
CN1C(C(=O)Nc2ccccn2)=C(O)c2ccccc2S1(=O)=O,inactive,
CNCCCC12CCC(c3ccccc31)c1ccccc12,inactive,
C[C@]12CC[C@H]3[C@@H](CCC4=CC(=O)CC[C@@]43C)[C@@H]1CC[C@@H]2C(=O)CO,inactive,
COc1cccc2c1C(=O)c1c(O)c3c(c(O)c1C2=O)C[C@@](O)(C(=O)CO)C[C@@H]3O[C@H]1C[C@H](N)[C@H](O)[C@H](C)O1,inactive and 376 nM (active),
Cc1cccc([N+](=O)[O-])c1C,inactive,
Cc1c(C(N)=O)cc([N+](=O)[O-])cc1[N+](=O)[O-],inactive,
CC(C)(C)NC(=O)[C@H]1CC[C@H]2[C@@H]3CC[C@H]4NC(=O)C=C[C@]4(C)[C@H]3CC[C@]12C,inactive,
C#C[C@]1(O)CC[C@H]2[C@@H]3CCc4cc(OC)ccc4[C@H]3CC[C@@]21C,inactive,
COC(C)COC(C)COC(C)CO (centres undefined),inactive,
O=C(/C=C/c1ccccc1)OCc1ccccc1,,4.81% (inactive)
CC(=O)C1(C)CC2=C(CCCC2(C)C)CC1C (centres undefined),inactive,
